Experimental data taken from PubChem BioAssay AID1259336 (Sattelle Laboratory, UCL Respiratory, Division of Medicine, …, 2017).
The source made the active and inactive calls. No stated cut-off is given here; in the data, active means log2 fold change growth below about -1.8; inactive means the rest.

Assay: C. elegans growth inhibition, whole organism, log2 fold change (AID 1259336);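 further: growth scored by imaging after five days at 20 °C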
Conditions: anthelmintic screen, active compounds read low

Structure (SMILES)	log2 fold change growth
N=C(N)c1ccc(-c2cc(-c3ccccc3)on2)cc1	0.247 (inactive)
Cc1nn(C(=O)Nc2cccc(C(F)(F)F)c2)c(C)c1Sc1ncccn1	-0.494 (inactive)
N#CCN(CCCCN1CCN(c2ccc(F)cc2)CC1)C(=O)OCc1ccccc1	0.194 (inactive)
CC(C)(C)OC(=O)N1CCC(Cn2nc(-c3cnc4ccccc4c3)c3c(N)ncnc32)CC1	-0.248 (inactive)
Cc1ccc(S(=O)(=O)n2cc(-c3ccnc(N)c3)c3cc(Br)cnc32)cc1	-0.39 (inactive)
Nc1ncnc2c1ncn2[C@@H]1O[C@H](COS(=O)(=O)NC(=O)c2ccccc2O)[C@@H](O)[C@H]1O	0.353 (inactive)
Cc1ccc(Oc2ccc(NC(=O)CNc3ccccc3N3CCCC3=O)cc2)cc1	0.0475 (inactive)
Nc1nccc2ccc(Oc3ccncc3)cc12	0.145 (inactive)
Cc1nc2ccccn2c1C(=O)NCc1ccc(Cl)cc1	0.244 (inactive)
C[C@H](Oc1cccc(Cl)c1)C(=O)Nc1ccc2oc(-c3ccncc3)nc2c1	0.206 (inactive)
COc1ccc(-c2cc(NC(=O)c3ccc(F)cc3Cl)ccc2OC)cc1	0.039 (inactive)
Cc1nc(-c2ccccn2)nc(N2CC[C@H](Cc3ccccc3)C2)c1Cl	-1.52 (inactive)
COc1ccc(-c2cnc3ccc(NCc4ccc(S(N)(=O)=O)cc4)nn23)cn1	0.21 (inactive)
O=C(NCCN1CCCC1)c1cc(NCCN2CCOCC2)nc2ccc(Cl)cc12	0.29 (inactive)
CCCn1nnc(NC(=O)COc2ccc(C3CCCCC3)cc2)n1	0.0714 (inactive)
O=C(Nc1ccc2c(c1)B(O)OC2)c1ccccc1C(F)(F)F	-8.94 (active)
O=C(c1n[nH]c2c1CCCC2)N1CCN(Cc2ccc3c(c2)OCO3)CC1	0.387 (inactive)
CC(=O)NC[C@H]1CN(c2ccc(-c3ccc(CNCc4cn[nH]n4)cc3)c(F)c2)C(=O)O1	0.387 (inactive)
O=C(COc1cccc(F)c1)Nc1nc(-c2ccccn2)cs1	-0.223 (inactive)

Structure (SMILES)	log2 fold change growth
Cc1cc(Nc2ccc(C(F)(F)F)cc2)n2ccnc2n1	0.0805 (inactive)
COc1ccc2nccc(NC(=O)C3CCN(CCc4ccc(Cl)cc4)CC3)c2n1	0.423 (inactive)
O=C(CN1CCOCC1)Nc1ccc2ncnc(Nc3ccc(OCc4cccc(F)c4)c(Cl)c3)c2c1	-0.76 (inactive)
O=C1COCc2ccc(Br)cc2N1Cc1ccc(C(F)(F)F)cc1	-0.402 (inactive)
CCCCOC(=O)Nc1cc2[nH]c(C3CCCCC3)nc2cc1N1CCCC1	-0.373 (inactive)
CN1CCN(CCCOc2ncc(Nc3ncc(-c4ccc(C(F)(F)F)c(F)c4)nc3C(N)=O)cn2)CC1	-0.568 (inactive)
Nc1ncnc2c1c(-c1cnc3ccccc3c1)nn2CC1CCNCC1	0.195 (inactive)
C[C@H](Oc1ccccc1)C(=O)Nc1nc(-c2ccccn2)cs1	-0.519 (inactive)
CCN(CC)C(=O)N1CCN(C)CC1	0.355 (inactive)
FC(F)(F)c1cc(NCCc2ccccc2)nc(-c2ccccn2)n1	-0.968 (inactive)
CS(=O)(=O)c1ccc(C(=O)N(C[C@H]2CCCO2)c2nc3ccccc3s2)cc1[N+](=O)[O-]	0.211 (inactive)
Cc1ccc2[nH]c3c(NCCN(C)C)ncnc3c2c1	0.351 (inactive)
CCOc1ccc(-c2nc(NC(=O)CS(=O)(=O)c3ccccc3)sc2C)cc1	-1.31 (inactive)
Nc1ncc(-c2cn[nH]c2)cc1-c1nc2ncc(Cl)cc2[nH]1	-0.454 (inactive)
Cc1cccc(-c2nc(Nc3ccncn3)c3sccc3n2)n1	0.438 (inactive)
CC1(C)Cc2c(c(N3CCOCC3)nc3snc(Br)c23)CO1	0.562 (inactive)
CCc1ccccc1-n1c(C)cn2c3c(=O)n([C@H](C(=O)OC)C(C)C)c(=O)n(C)c3nc12	0.456 (inactive)
Cc1nc(-c2ccccn2)nc(N(C)CCc2ccccc2)c1Cl	-0.0752 (inactive)
N#Cc1nc(-c2ccccc2)oc1S(=O)(=O)c1ccc(Cl)cc1	0.277 (inactive)
